HCMV inh = blocks human cytomegalovirus replication; HFF cells, HCMV-luciferase reporter, 72 h; stronger effect = lower value; 410,000 compounds, 4.5% hits; activity change, negative = inhibition, % at 57.5 µM; AID 1259415; in the data active = activity change below about -60%; inconclusive = no clear call, values can overlap the other calls; inactive = above about -39%
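Inhibition of viral replication was scored as loss of reporter luminescence in HFFs infected with HCMV-luciferase (MOI 1 PFU/cell) for 72 h; compounds tested at 2 doses, normalized to buffer and Salinomycin controls.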
Giardia FBPA inh = Giardia lamblia aldolase inhibition. purified Giardia FBPA. Potency, µM (highest dose often 59.6 µM), without a hit: at the highest dose activity, negative = inhibition, hits mostly inhibitors. 290,000 compounds, 0.71% hits. AID 2451; note: potency is the fitted concentration of half-maximal effect; nearly all actives have a fitted effect of over 55% in size
Target sequence (A8B2U2 whole entry, looked up): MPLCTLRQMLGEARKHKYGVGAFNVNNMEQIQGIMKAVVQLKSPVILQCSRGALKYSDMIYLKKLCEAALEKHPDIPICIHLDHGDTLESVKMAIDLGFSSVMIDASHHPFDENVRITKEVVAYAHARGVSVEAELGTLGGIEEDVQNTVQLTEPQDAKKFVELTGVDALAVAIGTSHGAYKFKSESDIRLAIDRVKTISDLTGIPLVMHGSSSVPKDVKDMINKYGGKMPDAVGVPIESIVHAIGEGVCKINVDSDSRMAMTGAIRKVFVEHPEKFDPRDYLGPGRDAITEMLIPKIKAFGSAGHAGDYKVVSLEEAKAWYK
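40 nM FBPA preincubated 10 min at RT with compound (up to 57.5 uM final), then substrate plus GAPDH/TPI/NAD/arsenate coupling and diaphorase/resazurin added. Fluorescence read after 20 min at RT, 525/598 nm.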
Pf growth 96h = P. falciparum growth inhibition at 96 hours; P. falciparum luciferase reporter growth, 96 h; Potency, µM (series often up to 28.7 µM), for inactives: top-dose activity change, negative = inhibition, most hits filed as inhibitors; 320,000 compounds, 6.9% hits; AID 504834; note: potency is the fitted concentration of half-maximal effect
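Cell-based qHTS: luciferase-tagged P. falciparum in erythrocytes (2% hematocrit, 0.05% parasitemia final) incubated with compounds for 96 hours, 37 C, 5% CO2; luciferase detection reagent then added and luminescence measured.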
Sm TGR inh = S. mansoni TGR enzyme inhibition. 360,000 compounds, 3% hits. Q962Y6. purified TGR, DTNB reduction, TNB absorbance 405 nm. Potency, µM (highest dose often 114 µM), without a hit: at the highest dose activity change, negative = inhibition, actives largely listed as inhibitors; note: potency is the fitted concentration of half-maximal effect; nearly all actives have a fitted effect of over 60% in size
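TGR 20 nM + NADPH 100 uM (dispensed conc.), cpd preinc 15 min RT; start with NADPH (500 uM addition) then DTNB (15 mM addition). Kinetic TNB absorbance, 405 nm filter. Four-parameter Hill fit across titration.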
Pf growth 48h = inhibits P. falciparum growth in the first generation, 48 h; P. falciparum luciferase growth in erythrocytes, 48 h; Potency, µM (titrated, usually from 28.7 µM), inactives show at the top dose activity change, negative = inhibition, most hits filed as inhibitors; 310,000 compounds, 5.9% hits; AID 504832; note: potency is the fitted concentration of half-maximal effect
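Luminescence readout; reporter = integrated firefly luciferase in P. falciparum. RBC culture at 2% hematocrit, 0.1% parasitemia final, 37 C/5% CO2; decreased signal taken as growth inhibition.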
Numbers without * were called inactive; ? = inconclusive; nt = no result shown; ! = not confirmed by another sample; [ ] = dose if it differs, or a comment. Hits are enriched below; roughly 14% of the tested compounds scored in any of these assays. Unless noted, calls come from the whole dose curve; as a rule, active = well fitted curve in the direction sought with a large enough effect; inconclusive = small, poorly fitted or top-dose-only effect, or another doubt; inactive = no such curve, though single readings can be large; an effect the other way counts as inactive or inconclusive. % is set by controls: 0 for no effect and ±100 for the full control effect.

SMILES	HCMV inh	Giardia FBPA inh	Pf growth 96h	Sm TGR inh	Pf growth 48h
COc1ccc(C2CC(c3ccccc3OC(C)=O)=NN2C(=O)/C=C/c2ccccc2)cc1OC (centres undefined)	?	4.9%	?	-6.2%	2.62µM*
CCOc1ccc(NC(=O)CN(C)C(=O)CCc2ccccc2Cl)cc1OCC	-80.4*	nt	30.1%	?	0.0%
C[C@H](CO)N1C[C@H](C)[C@@H](CN(C)C(=O)Nc2ccc(C(F)(F)F)cc2)Oc2c(NS(=O)(=O)c3ccc(F)cc3)cccc2C1=O	9.3	nt	nt	nt	nt
O=C1c2sc3nc4c(c(=O)n3c2C(=O)N1c1ccccc1)CCC4	?	-0.1%	?	17.8µM*	?
O=C(O)CNC(=O)c1ccc(N2CCOCC2)cc1[N+](=O)[O-]	8.7	1.6%	3.8%	5.4%	3.3%
COc1ccc(NS(=O)(=O)c2ccc3[nH]c4c(c3c2)CCCCC4)cc1	-8.5	nt	nt	-0.4%	nt
COc1cc(SC)ccc1C(=O)N1CCN(S(=O)(=O)/C=C/c2ccccc2)CC1	-1.9	nt	?	39.8µM*	?
O=C(O)c1cn(-c2ccc(N3CCCC3)c(F)c2)c2c(F)c(F)c(F)cc2c1=O	-8.9	0.0%	1.7%	-24.8%	19.0%
CSc1ccc(-c2nnc(NC(=O)c3ccc4c(c3)OCCO4)o2)cc1	-17.2	nt	nt	-0.6%	nt
COc1ccc(C(=O)Nc2ccc(O)c3c(=O)cc(-c4cccc(Cl)c4)oc23)cc1	?	6.0%	?	-13.1%	3.4%
COc1cc(OC)c(NC(=O)C(CC(C)C)N2Cc3ccccc3C2=O)cc1Cl (centres undefined)	-65.3*	nt	nt	-1.1%	nt
Cc1cc(Sc2ncnc(N)c2[N+](=O)[O-])ncn1	nt	?	10.5%	0.891µM*	0.1%
CCCCOc1ccc(NC(=O)CN2CCN(C(=O)OCC)CC2)cc1	0.3	?	?	-6.2%	9.28µM*
Cc1nn2c(C)c(C(=O)NCc3ccc(OC(C)C)cc3)cnc2c1-c1ccc(F)cc1	-24.4	nt	nt	0.6%	nt
O=C(CSc1nnc(SCc2ccccc2)s1)N/N=C/C=C/c1ccccc1[N+](=O)[O-]	-34.7	2.6%	24.1%	6.2%	45.2%
C/C=C(/CC[C@@H](C)[C@H]1CCC2C3=CC[C@H]4[C@H](C)[C@@H](O)CC[C@]4(C)C3CC[C@@]21C)C(C)C (some centres undefined)	nt	5.6%	nt	nt	nt
O=C(Nc1ccc(Cl)c(Cl)c1)c1ccco1	23.0	-6.8%	-4.1%	3.5%	87.2%
Cc1ccnc(OC(C(=O)O)C(OCc2ccccc2)(c2ccc(F)cc2)c2ccc(F)cc2)n1 (centres undefined)	-21.9	9.4%	5.3%	6.4%	1.9%
O=C(Nc1ccc(F)cc1)c1ccc(C(=O)N2CCCC(O)C2)cc1 (centres undefined)	-10.9	nt	100.7%	3.98µM*	0.7%
COc1ccc(OC)c(C(c2nnnn2Cc2ccccc2)N2CCN(C3CCCCC3)CC2)c1 (centres undefined)	-21.4	-15.4%	-16.2%	-12.2%	10.4µM*
COc1ccc(N2CCN(C(=O)c3cnn(-c4ccc(OC)cc4)c3C3CCN(C(=O)OC(C)(C)C)CC3)CC2)cc1	?	nt	nt	3.8%	nt
Cc1ccc(N2C(=O)C3C(C2=O)N2C(c4cccs4)C4C(=O)N(c5ccc(C)cc5)C(=O)C4N2C3c2cccs2)cc1 (centres undefined)	-4.4	-0.6%	1.85µM*	-3.5%	?
Cc1cc(NS(=O)(=O)c2ccc(NC(=S)NC(=O)c3cccc(S(=O)(=O)N(C)C)c3)cc2)no1	-21.2	-8.4%	2.7%	35.5µM*	0.8%
FC(F)(F)c1cc(CCN2CCNC[C@@H]2Cc2ccccc2)cc(C(F)(F)F)c1	-64.2*	nt	nt	nt	nt
CN(C)CCNc1nc(Oc2cccc(F)c2)c2sccc2n1	-31.4	nt	nt	nt	nt
SMILES	HCMV inh	Giardia FBPA inh	Pf growth 96h	Sm TGR inh	Pf growth 48h
COc1ccccc1N1CCN(C(=O)c2ccoc2C)CC1	1.2	-2.2%	nt	44.7µM*	-7.3%
c1ccc(-c2csc(Nc3ccc4c(c3)OCO4)n2)cc1	157.1	nt	nt	nt	nt
COc1ccc2nc3oc(C(=O)NC4CCN(Cc5ccccc5)CC4)cc3cc2c1	-16.3	0.7%	45.7%	-9.3%	?
CCC(C)NC(=O)Cn1ccc2cc(S(=O)(=O)N3CCCCCC3)ccc21 (centres undefined)	-5.3	8.6%	?	-13.9%	-2.7%
O=C(Nc1nc2nc(-c3ccccc3)cc(-c3ccccc3)n2n1)c1ccco1	-20.1	7.0%	nt	0.6%	2.94µM*
COC(=O)[C@@]1(Cc2ccccc2)[C@@H]2C(=CC(=O)[C@H]2CC(=O)C(=O)N(C)C)CN1C(=O)c1ccccc1	nt	-9.0%	10.4µM*	?	?
CC1(C)Cc2ccccc2-c2nc(NCCCO)[nH]c(=O)c21	-12.0	10.1%	65.7%	13.5%	49.5%
Cc1ccc(NC(=O)/C=C/c2ccco2)cc1S(=O)(=O)N1CCCCCC1	-89.2*	nt	nt	nt	nt
CC1CC(C)CN(C(=O)/C=C/c2ccc([N+](=O)[O-])s2)C1 (centres undefined)	-86.6*	-18.9%	9.28µM*	12.6µM*	-113.9%
Nc1c(Cl)ncnc1NCCc1ccc(O)cc1	-69.8*	1.2%	31.0%	0.0%	11.8%
O=C(COC(=O)Cc1c(F)cccc1Cl)NC(=O)c1ccccc1	13.7	nt	18.2%	-4.0%	9.8%
O=C1N/C(=C/c2ccco2)C(=O)N1Cc1ccccc1F	0.2	-2.1%	?	56.2µM*	0.0%
O=C(NCc1ccccc1)c1ccc(CSc2nc3cccnc3n2Cc2cccc(F)c2)cc1	-67.4*	nt	nt	3.9%	nt
COc1ccc(OC)c2[nH]c(C(=O)N/N=C/c3ccccc3O)cc12	-92.5*	-18.9%	?	-9.0%	nt
COc1ccc(CCNC(=O)CSc2cn(Cc3ccccc3)c3ccccc23)cc1OC	-24.1	-0.3%	?	3.4%	?
Cc1ccc(S(=O)(=O)NCCn2nc(C)nc2C)cc1	-7.8	6.0%	18.6%	7.3%	16.9%
OCCC1CN(CC2CC2)CCN1Cc1ccc(F)c(F)c1 (centres undefined)	20.9	9.2%	13.1µM*	6.2%	35.2%
CCNc1nnc(SCC(=O)N2c3ccccc3NC(=O)CC2C)s1 (centres undefined)	-4.9	nt	?	-0.6%	-21.0%
CCN(CC)C(=O)CSc1nc2cc3c(cc2c(=O)n1CCCC(=O)NCCc1ccc(OC)c(OC)c1)OCO3	-67.2*	4.3%	-19.4%	-11.0%	?
CCN1C(=O)[C@H]2[C@H]3[C@H](O)[C@H](O)C/C(=N/OCc4ccccc4)[C@H]3CC[C@@H]2C1=O	nt	-0.5%[12.9 µM]	nt	nt	nt
